Assay outcomes (PubChem)
IL1B secr inh: qHTS for Inhibitors of Inflammasome Signaling: IL-1-beta AlphaLISA Primary Screen. THP-1 LPS/ATP IL-1B secretion, AlphaLISA, 16 h; stronger effect = lower value. 4.7% of 360,000 active. activity change, % at 57.5 µM; in the data active means activity change below about -50%; inconclusive means mostly about -30% to -49%
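Secreted IL-1B measured by AlphaLISA bead assay after 16 h compound exposure of THP-1 cells; compounds (final up to 57.5 uM) added 1 h before LPS (250 ng/mL) and ATP (1.25 mM) stimulation; lower signal means less secretion.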
TDP1 cell noCPT: qHTS for Inhibitors of human tyrosyl-DNA phosphodiesterase 1 (TDP1): qHTS in cells in absence of CPT; DT40 Tdp1-/- hTDP1 cells, no CPT, ATP luminescence, 48 h; Potency, µM (doses to about 46.2 µM), without a hit: top-dose activity change, negative = growth inhibition, actives largely listed as inhibitors; 15% of 420,000 active; AID 686978, 2013; further: potency means the concentration at half of the fitted maximal effect; nearly all actives have a fitted effect of over 55% in size
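Growth kinetics read by CellTiter-Glo luminescence after ≥48 hr at 37 °C. Cells: DT40 Tdp1-/- stably carrying human TDP1, 400 per well, compound exposure in the absence of CPT (DMSO vehicle).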
VP16 counter: VP16 counterscreen qHTS for inhibitors of ROR gamma transcriptional activity; Drosophila S2 Gal4-VP16 UAS-luciferase, luminescence, 20 h; Potency, µM (series often up to 53.6 µM), for the others: at the highest dose activity, negative = inhibition, hits mostly inhibitors; 3.5% of 310,000 active;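 further: Gal4-VP16 expression switched on by copper sulfate through the metallothionein promoter; potency means the concentration at half of the fitted maximal effect; nearly all actives have a fitted effect of over 50% in size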
ELG1 repair inh: qHTS screen for small molecules that inhibit ELG1-dependent DNA repair in human embryonic kidney (HEK293T) cells expressing luciferase-tagged ELG1. 2.3% of 330,000 active. Potency, µM (titrated, usually from 46.1 µM), inactives show top-dose activity change, negative = inhibition, actives largely listed as inhibitors. HEK293T ELG1-luciferase reporter, luminescence, 16 h; DNA damage induced by 5-fluorouridine; further: potency means the concentration at half of the fitted maximal effect; nearly all actives have a fitted effect of over 55% in size
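In this reporter screen, reduction of luminescence relative to DMSO vehicle indicated activity. Compounds and 5-fluorouridine were added together to 2,000 cells per well, incubated for 16 hr at 37 °C, then developed with ONE-Glo.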
RORg inh: qHTS for inhibitors of ROR gamma transcriptional activity. Drosophila S2 Gal4-RORgamma UAS-luciferase reporter, 20 h. Potency, µM (titrated, usually from 53.6 µM), without a hit: at the highest dose activity change, negative = inhibition, usual class: inhibitors. 5.4% of 310,000 active. AID 2551, 2010; further: potency means the concentration at half of the fitted maximal effect; nearly all actives have a fitted effect of over 60% in size
Target sequence (P51450 whole entry, looked up, the tested form may be a part): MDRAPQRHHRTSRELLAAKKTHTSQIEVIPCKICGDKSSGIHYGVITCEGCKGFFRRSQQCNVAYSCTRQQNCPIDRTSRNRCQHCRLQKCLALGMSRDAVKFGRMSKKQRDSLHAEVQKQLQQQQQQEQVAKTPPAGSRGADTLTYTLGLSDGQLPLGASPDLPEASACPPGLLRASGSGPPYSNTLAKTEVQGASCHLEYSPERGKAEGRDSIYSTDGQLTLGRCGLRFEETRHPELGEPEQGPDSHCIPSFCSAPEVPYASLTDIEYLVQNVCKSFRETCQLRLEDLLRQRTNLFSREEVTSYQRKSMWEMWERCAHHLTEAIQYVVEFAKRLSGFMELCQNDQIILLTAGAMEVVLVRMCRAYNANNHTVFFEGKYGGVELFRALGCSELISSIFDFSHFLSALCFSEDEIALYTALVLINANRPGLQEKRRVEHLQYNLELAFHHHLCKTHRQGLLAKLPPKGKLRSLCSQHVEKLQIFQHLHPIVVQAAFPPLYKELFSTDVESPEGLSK
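ROR gamma transcriptional activity was tracked as Gal4-UAS luciferase output in stably transfected Drosophila Schneider cells, with compound added 1 hr before 700 uM copper sulfate induction and a 20 hr ambient-temperature incubation.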
TDP1 cell CPT: qHTS for Inhibitors of human tyrosyl-DNA phosphodiesterase 1 (TDP1): qHTS in cells in presence of CPT; 12% of 420,000 active; Potency, µM (doses to about 46.2 µM), without a hit: at the top dose activity change, negative = growth inhibition, most hits filed as inhibitors; chicken DT40 Tdp1-/-;hTDP1 cells + 20 nM CPT, ATP luminescence, 48 h; further: potency means the concentration at half of the fitted maximal effect; nearly all actives have a fitted effect of over 55% in size
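Chicken DT40 Tdp1-/- cells stably complemented with human TDP1 were seeded at 400 cells/well in medium containing 20 nM camptothecin, exposed to pin-transferred compounds, and grown at 37 °C for at least 48 hr. Viability was read as ATP luminescence.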
An asterisk follows results filed as active; ! = not confirmed by another sample; [ ] = another dose, or the depositor's remark. Rows were chosen to be rich in hits. Some 21% of all compounds tested hit in one or more screens of this group. Unless noted, the call rests on the fitted dose curve; in most records, active means well fitted curve in the direction sought with a large enough effect; inconclusive means small, poorly fitted or top-dose-only effect, or another doubt; inactive means no such curve, though single readings can be large; an effect the other way counts as inactive or inconclusive. On the % scale 0 is the no-effect control and ±100 the full control effect.

NC[C@@H](CC(=O)O)c1ccc(Cl)cc1 was read as TDP1 cell noCPT -1%, VP16 counter -8%, RORg inh 22% and TDP1 cell CPT 12%.
For O=C(c1c[nH]cc1-c1ccccc1)c1cccc2ccccc12 the results were IL1B secr inh -15, TDP1 cell noCPT 15µM*, VP16 counter -4%, ELG1 repair inh -1%, RORg inh 11% and TDP1 cell CPT 18µM*.
COc1nc(N)nc2c1ncn2[C@@H]1O[C@H](CO)[C@@H](O)[C@@H]1O was read as TDP1 cell noCPT -26%, VP16 counter 3%, RORg inh -3% and TDP1 cell CPT inconclusive.
`CCOC(=O)C1=C(NC(=S)NC(=O)c2ccccc2)c2ccccc2CC12CCCC2` gave IL1B secr inh inconclusive, TDP1 cell noCPT 18µM*, VP16 counter 4.5µM*, ELG1 repair inh inconclusive, RORg inh 3.2µM* and TDP1 cell CPT 16µM*.
`Cc1cnc(-n2c(=S)[nH]c3ccccc3c2=O)s1` gave IL1B secr inh 6, TDP1 cell noCPT -21%, ELG1 repair inh inconclusive and TDP1 cell CPT -5%.
For O=C1NO[C@H]2[C@@H]1CN[C@@H]2C(=O)O the results were VP16 counter 5% and RORg inh -8%.
Cc1ccc(NP(=O)(Oc2ccccc2F)Oc2ccccc2F)cc1C was read as IL1B secr inh -84*, TDP1 cell noCPT inconclusive, VP16 counter -9%, ELG1 repair inh inconclusive, RORg inh inconclusive and TDP1 cell CPT inconclusive.
`CCOc1nc(NC(C)C)nc(N2CC3CC(C2)c2cccc(=O)n2C3)n1` (stereo unspecified) gave IL1B secr inh 15, TDP1 cell noCPT inconclusive, VP16 counter -5%, ELG1 repair inh 15%, RORg inh 5% and TDP1 cell CPT 18µM*.
`CN(CCCC(=O)c1cccnc1)N=O` gave TDP1 cell noCPT 4% and TDP1 cell CPT 0%.
For CC(=NCc1ccc2c(c1)OCO2)c1c(O)n(C)c(=O)n(C)c1=O the results were IL1B secr inh 10, TDP1 cell noCPT inconclusive, VP16 counter -3%, ELG1 repair inh inconclusive, RORg inh 15% and TDP1 cell CPT inconclusive.
Screening c1ccc(-c2ccc(C(c3ccccc3)n3ccnc3)cc2)cc1 (stereo unspecified) returned IL1B secr inh -22, TDP1 cell noCPT 23µM*, VP16 counter inconclusive, ELG1 repair inh inconclusive, RORg inh 10µM*! and TDP1 cell CPT 10µM*.
`C[n+]1c(-c2ccccc2)sc2ccccc21` gave IL1B secr inh 14, TDP1 cell noCPT 1µM*, VP16 counter -4%, ELG1 repair inh -1%, RORg inh -9% and TDP1 cell CPT 1.3µM*.
C=C[C@]12CN(C)[C@H]3C1[C@@]1(C(=O)Nc4ccccc41)[C@H]1C[C@H]2[C@H]3CO1 was read as VP16 counter -1%[17 µM] and RORg inh 1%[16.9 µM].
For CC1(C)S[C@@H]2[C@H](N)C(=O)N2C1C(=O)O (stereo partly specified) the results were VP16 counter -8% and RORg inh -2%.
`N=C1C(c2ccccc2)=C(O)CN1Cc1ccco1` gave IL1B secr inh -15, TDP1 cell noCPT -29%, VP16 counter -1%, ELG1 repair inh 5%, RORg inh 21% and TDP1 cell CPT -4%.
`C[C@H]1CC[C@@H]2[C@@H](C)[C@H]3C(CC4C5CC=C6CC(O[C@@H]7O[C@H](CO)C(O[C@@H]8O[C@@H](C)[C@H](O)[C@@H](O)[C@H]8O)[C@H](O)[C@H]7O[C@@H]7O[C@@H](C)[C@H](O)[C@@H](O)[C@H]7O)CC[C@]6(C)C5CC[C@@]43C)N2C1` (stereo partly specified) gave VP16 counter 3% and RORg inh 0%.
`O=C(NCC(c1cccs1)N1CCOCC1)c1cc([N+](=O)[O-])cc([N+](=O)[O-])c1` (stereo unspecified) gave IL1B secr inh -62*, TDP1 cell noCPT inconclusive, VP16 counter 5%, ELG1 repair inh inconclusive, RORg inh -34% and TDP1 cell CPT -29%.
For O=C(Cc1ccccc1F)N1CCN(CC(=O)N2CCCC2)CC1 the results were IL1B secr inh 15, TDP1 cell noCPT -9%, ELG1 repair inh 8% and TDP1 cell CPT 17%.
O[C@H]1CCCC[C@H]1N1CCC(c2ccccc2)CC1 was read as TDP1 cell noCPT -4%, VP16 counter 4%, RORg inh -22% and TDP1 cell CPT -8%.
Screening CN(c1ccccc1N(C)S(=O)(=O)c1ccccc1)S(=O)(=O)c1ccccc1 returned IL1B secr inh 56, TDP1 cell noCPT inconclusive and TDP1 cell CPT 3%.
Screening O=C(c1csnn1)N1CCC2(CC1)CN(Cc1ccncc1)C2 returned TDP1 cell noCPT -3%, VP16 counter -10%, RORg inh 33% and TDP1 cell CPT 7%.
Screening O=C(CNC(=O)c1ccccc1Cl)Nc1ccc(Br)cc1C(=O)c1ccccc1 returned IL1B secr inh 1, TDP1 cell noCPT 18µM*, VP16 counter -15%, ELG1 repair inh inconclusive, RORg inh inconclusive and TDP1 cell CPT 18µM*.
Screening COc1cccc(C(=O)NCc2nc(-c3cccc(NC(=O)c4ccoc4C)c3)oc2C)c1OC returned TDP1 cell noCPT 6.5µM* and TDP1 cell CPT inconclusive.
Cc1ccc2c(c1)CC1(CN2C)C(=O)NC(=O)N(c2cc(C)ccc2C)C1=O (stereo unspecified) was read as IL1B secr inh 19, TDP1 cell noCPT -16%, VP16 counter -10%, ELG1 repair inh 5%, RORg inh -4% and TDP1 cell CPT -15%.
For CCC(CC)NCc1c[nH]c2ccccc12 the results were IL1B secr inh 4, TDP1 cell noCPT 3.7µM*, VP16 counter -12%, ELG1 repair inh -18%, RORg inh -7% and TDP1 cell CPT 4.1µM*.
For CN1C(=O)N(C)C(=O)C2(Cc3cc(NC(=O)c4ccc(F)cc4)ccc3N3CCCC32)C1=O (stereo unspecified) the results were IL1B secr inh -1, TDP1 cell noCPT inconclusive, VP16 counter 1%, ELG1 repair inh -13%, RORg inh 10% and TDP1 cell CPT inconclusive.
For O=[N+]([O-])c1cccc2ccccc12 the results were VP16 counter -4% and RORg inh 3%.
COC(=O)Cn1cc(C(=O)c2ccccc2F)c2ccccc21 was read as IL1B secr inh 17, TDP1 cell noCPT -13%, VP16 counter 2%, ELG1 repair inh 2%, RORg inh 16% and TDP1 cell CPT -3%.
